# Measured values as given in PubChem BioAssay (Tox21).
# Inconclusive results are not listed. Calls of active or inactive are those of the source. The call rests on the fitted dose curve; in most records, active means well fitted cell-killing curve with a large enough effect in the repeat runs (not every such curve was filed as active); inconclusive means weak or mixed curves, or effect the other way; inactive means no such curve, though single readings can be large or run the other way.
# Experiment: qHTS assay to identify small molecule antagonists of the estrogen related receptor signaling pathway with the pleiotropic PPARgamma coactivator (PGC) from Tox21 10K library - cell viability counter screen (AID 1224840); further: nearly all actives have a fitted effect of over 40% in size
# Details: PGC/ERR reporter cells viability, CellTiter-Fluor, 17.5 h; series mostly up to 92.4 µM; viability change, negative = cytotoxic: at the top concentration
# Outline: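 Viability counter screen, PGC/ERR cells: 17.5 h compound exposure at 37 C, CellTiter-Fluor fluorescence endpoint.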
# On the % scale 0 is the no-effect control and ±100 the full control effect.
row,SMILES,"viability change, negative = cytotoxic"
1,CCOC(=N)CC(=O)OCC,-0.748% (inactive)
2,CCOC(=O)C(C)Oc1ccc(Oc2nc3ccc(Cl)cc3o2)cc1 (stereo not drawn),-6.45% (inactive)
3,Nc1ccc(Cl)cc1[N+](=O)[O-],-15.2% (inactive)
4,N#C/C(=C1\SCC(c2ccccc2Cl)S1)n1ccnc1 (stereo not drawn),2.2% [at 42.5 µM] (inactive)
5,CCCOc1ccc(S(=O)(=O)N2CCN(CC)CC2)cc1-c1nc2c(CC)n(Cc3ccccn3)nc2c(=O)[nH]1,-8.57% (inactive)
6,CCCCN(CCCC)C(=S)SSC(=S)N(CCCC)CCCC,-27.5% (inactive)
7,Nc1ccc(S(=O)(=O)O)cc1,0.257% (inactive)
8,CC(C)c1nnc2ccc(-c3ocnc3-c3cc(F)ccc3F)cn12,-14.2% (inactive)
9,Cc1nccn1-c1ccc(Sc2cccc(C3(C(N)=O)CCOCC3)c2)cc1,-24% (inactive)
10,Cc1cc(O)c2c(O)c3c(O)cccc3cc2c1,-10.2% [at 42.5 µM] (inactive)
11,CC(=O)Oc1ccc2c(c1)CC[C@@H]1[C@@H]2CC[C@]2(C)[C@@H](O)CC[C@@H]12,-14.8% [at 42.5 µM] (inactive)
12,CO/N=C1\CN(c2nc3c(cc2F)c(=O)c(C(=O)O)cn3C2CC2)CC1CN (stereo not drawn),-4.81% [at 42.5 µM] (inactive)
13,N#C/C(=C1/SC[C@@H](c2ccc(Cl)cc2Cl)S1)n1ccnc1,-13.8% [at 42.5 µM] (inactive)
14,C=CC(=O)NCOCC(C)C,-6.62% (inactive)
15,O=C(O)Cc1ccc(-c2ccccc2)cc1,0.693% [at 42.5 µM] (inactive)
16,NCC1CCCC(CN)C1 (stereo not drawn),1.17% (inactive)
17,C=C(C)C(=O)OCCOC(=O)CC(C)=O,0.608% (inactive)

row,SMILES,"viability change, negative = cytotoxic"
1,O=C(c1ccc(O)cc1)c1ccc(Cl)cc1,-16.5% (inactive)
2,O=C(O)c1ccccc1NCCc1ccccc1,0.402% [at 42.5 µM] (inactive)
3,CCCCC(CC)C(=O)OCCOCCOCCOCCOC(=O)C(CC)CCCC (stereo not drawn),-1.68% (inactive)
4,CCCCCCCCCCOS(=O)(=O)O,-0.607% (inactive)
5,C1COCO1,0.0681% (inactive)
6,Cc1ccc(/C=N/n2c(-c3ccccc3)csc2=S)cc1,-4.9% [at 42.5 µM] (inactive)
7,CC(C)=CC=O,-0.242% (inactive)
8,CCOC(=O)[C@@H](C)Oc1ccc(Oc2nc3ccc(Cl)cc3o2)cc1,-16.9% (inactive)
9,CCCCCCCCCCCC[N+](C)(C)CCCS(=O)(=O)[O-],-9.27% (inactive)
10,ON(Cc1ccccc1)Cc1ccccc1,2.4% (inactive)
11,O=C(NCCCN1CCOCC1)c1ccc(Cl)cc1,3.62% [at 42.5 µM] (inactive)
12,CC(C)CCCCCOC(=O)CCCCC(=O)OCCCCCC(C)C,-1.42% (inactive)
13,CNC(=O)N(c1ccccc1)c1ccccc1,7.21% (inactive)
14,CCC(Cc1ccccc1)(C(=O)c1ccc(N2CCOCC2)cc1)N(C)C (stereo not drawn),-18.7% (inactive)
15,CCCCCCOC(=O)C(C)C,0.416% (inactive)
16,CC(=O)OCC(=O)[C@H]1CC[C@H]2[C@@H]3CCC4=CC(=O)CC[C@]4(C)[C@H]3CC[C@]12C,8.26% [at 42.5 µM] (inactive)
